In all, about 340,000 compounds went through this assay and about 1,000 (0.29%) were called active. Cut-off read from the data, not from the text of the source: inconclusive = inhibition above about 27% without an active follow-up result; inactive = below that. The list is a sample of the results. Potency and affinity values are given separately.

A short description of the assay: H1N1 influenza NS1A inhibitors, functional cell based assay (AID 504329). Particulars: percent inhibition, at 12.5 µM, hits give high values.
Consider `C[C@H](CO)N1C[C@H](C)[C@@H](CN(C)Cc2ccc(-c3ccccc3)cc2)Oc2c(NC(=O)Cc3ccccc3)cccc2C1=O`, for which the inhibition is 11.9% (inactive).
Under `CC(=O)Nc1ccc(Br)cc1C(=O)C(=O)O` stands 2.32% (inactive); under `C=CCc1c(C)[nH]c(=O)[nH]c1=O`, -3.62% (inactive); under `Cc1noc(C)c1NC(=O)N(C)C[C@H]1Oc2ccc(NC(=O)NC(C)C)cc2C(=O)N([C@H](C)CO)C[C@@H]1C`, -14.8% (inactive).
To `CCCn1c(N)c(C(=O)CSc2nnc3n2CCCCC3)c(=O)n(C)c1=O` belongs -16.1% (inactive); to `CC(C)CNS(=O)(=O)c1cc(C(=O)OC2CCOC2=O)c(Cl)cc1Cl` (stereo not drawn), -8.56% (inactive); to `COc1ccccc1C(CNc1ncccc1[N+](=O)[O-])N(C)C` (stereo not drawn), -0.51% (inactive).
To `COc1ccccc1CNc1ncccc1[N+](=O)[O-]` belongs -1.95% (inactive).
Consider `CC(=O)c1ccc2c(c1)C1C(Cl)C(Sc3ccccc3[N+](=O)[O-])CC1C(C(=O)O)N2` (stereo not drawn), for which the inhibition is 27.9% (inactive).
On to `CC(=O)c1ccc2c(c1)C1C(Cl)C(Sc3ccccc3[N+](=O)[O-])CC1C(c1ccccc1)N2` (stereo not drawn), for which the inhibition is -9.68% (inactive).
Under `O=C(CN1CCN(C(=O)c2ccco2)CC1)Nc1ccccc1` stands 0.71% (inactive); under `CN(C)c1nc2c(c(=O)[nH]c(=O)n2C)n1CCCc1ccccc1`, -3.17% (inactive).
Consider `CCc1cccc(CC)c1NC(=O)CN(CC(=O)O)CC(=O)O`, for which the inhibition is 5.31% (inactive).
To `O=C(O)CP(=O)(O)O` belongs -2.09% (inactive).
Under `Cn1c(=O)c2cc(S(=O)(=O)NC(C(=O)N3CCCCCC3)c3ccccc3)ccc2n(C)c1=O` (stereo not drawn) stands -3.38% (inactive).
As for `COc1ccccc1-c1cc(C(=O)NC(C)c2ccccc2)no1` (stereo not drawn), the inhibition was 10.7% (inactive).
Take `Cc1nc(N)c(Cc2ccccc2F)c(N)n1`: the inhibition is -3.84% (inactive).
To `Cc1n[nH]c(C)c1Cc1c(F)cccc1Cl` belongs -22.1% (inactive); to `Nc1nc(N)c(Cc2ccc(Cl)cc2Cl)c(N)n1`, -5.28% (inactive); to `CNc1cc(C(F)(F)F)nc(-c2ccccn2)n1`, -7.32% (inactive).
`Clc1ccc(COc2ccccn2)c(Cl)c1`: the inhibition was 18.9% (inactive).
Under `O=C(Cc1c(F)cccc1Cl)Nc1ccccn1` stands -10.5% (inactive); under `N#C/C(=C/c1ccc(-c2ccc(C(=O)O)c(Cl)c2)o1)C(=O)NCC1CCCO1` (stereo not drawn), 9.84% (inactive).
For `CN(CC(=O)Nc1ccncc1)S(=O)(=O)c1ccc(Cl)cc1`, the inhibition was 4.38% (inactive).
Under `CC(C)S(=O)(=O)c1cnc(N2CCOCC2)nc1N` stands -0.07% (inactive).
As for `Cc1cc(C(=O)CSc2nnc(N)s2)c(C)n1Cc1cccs1`, the inhibition is -7.01% (inactive).
Under `CCS(=O)(=O)N(CC(=O)Nc1cccc2ccccc12)c1ccc(OC)cc1` stands -2% (inactive); under `CC(=O)Nc1ccc(NC(=O)C(NS(=O)(=O)c2cccc3nsnc23)C(C)C)cc1` (stereo not drawn), 4.6% (inactive).
Under `c1ccc(-c2cn(C[C@H]3CC[C@@H]([C@@H]4CC[C@H](Cn5cc(-c6ccccc6)nn5)O4)O3)nn2)cc1` stands 1.07% (inactive).
As to `Cc1ccc(-c2cn(C[C@H]3CC[C@@H]([C@@H]4CC[C@H](Cn5cc(-c6ccc(C)cc6)nn5)O4)O3)nn2)cc1`, the inhibition was 1.46% (inactive).
To `c1cncc(-c2cn(C[C@H]3CC[C@H](Cn4cc(-c5cccnc5)nn4)O3)nn2)c1` belongs -19.1% (inactive).
Under `c1cncc(-c2cn(C[C@H]3CC[C@@H]([C@@H]4CC[C@H](Cn5cc(-c6cccnc6)nn5)O4)O3)nn2)c1` stands -3.65% (inactive).
To `COc1ccc(-c2cc(C#N)nc(NN)n2)cc1` belongs 4.09% (inactive).
Regarding `N/C(CSc1ccccn1)=N\OCc1c(Cl)cccc1Cl`, the inhibition was -0.92% (inactive).
Regarding `Cc1ccc(CNC(=O)CSc2ccc(-c3ccco3)nn2)cc1`, the inhibition was 0.95% (inactive).
Take `CCC(=O)Nc1cc(-c2nn(CC(=O)N3CCCCC3)c(=O)c3ccccc23)ccc1N1CCOCC1`: the inhibition was -7.33% (inactive).
To `C=CC[C@H]1C=C[C@@H](C(C(=O)OC)C(=O)OC)CN1C(C)=O` belongs -4.78% (inactive); to `COCCOC(=O)c1c(NC(=O)COC(=O)Cc2cccc(OC)c2)sc(C(N)=O)c1C`, 6.16% (inactive); to `C/C(=N/NC(=O)c1cc2ccccc2cc1O)c1ccco1`, -9.07% (inactive).
Under `C/C(=N\NC(=O)c1cc2ccccc2cc1O)c1cccs1` stands -6% (inactive); under `O=C(N/N=C/c1ccccn1)c1cc(Br)ccc1O`, -2.68% (inactive); under `C/C(=N\NC(=O)c1cc(Br)ccc1O)c1cccs1`, 0.04% (inactive).
To `CN1CCc2cc3c(c4c2C1CC41CCC(=NO)CC1)OCO3` (stereo not drawn) belongs 4.88% (inactive); to `C=CCOC(=O)C1=C[C@H](C2CC2)[C@@H](CCCO)[C@H](OCC)O1`, -9.11% (inactive); to `CC(C)/C=C/C(=O)N1CCCC(N2CCN(c3ccccc3F)CC2)C1` (stereo not drawn), -4.31% (inactive).
Regarding `COc1ccc(OC)c(NC(=O)CSc2nn3c(=O)c(C)nnc3s2)c1`, the inhibition was 12.7% (inactive).
`COc1ccccc1NC(=O)CSc1nnc(C)s1`: the inhibition was 4.51% (inactive).
With `Cc1nnc2sc(SCc3ccccc3Cl)nn2c1=O`, the inhibition is -4.7% (inactive).
Under `Cc1ccccc1CSc1nn2c(=O)c(C)nnc2s1` stands -4.51% (inactive); under `O=C(/C=N/O)NCc1ccncc1`, -2.91% (inactive); under `O=C(CC(NS(=O)(=O)c1ccc(Cl)cc1)c1ccco1)NCc1ccco1` (stereo not drawn), -0.25% (inactive).
For the compound `Cc1ccccc1NC(=S)N(Cc1cccnc1)Cc1ccco1`, the inhibition is 17% (inactive).
Turning to `Cc1cc(C(=O)NCCCOC(C)C)c2ccccc2n1`, the inhibition was 5.34% (inactive).
Turning to `COc1ccc(-c2csc(NC(=O)CCCc3nc4ccccc4c(=O)[nH]3)n2)cc1OC`, the inhibition was 0.34% (inactive).
Regarding `N#Cc1ccc(CSc2nnc3[nH]c(=O)cc(N)n23)cc1`, the inhibition is -7.19% (inactive).
Under `O=C(COc1ncnc2ccccc12)NC1CCCCC1` stands 9.63% (inactive).
With `COc1ccc(CC(=O)NC(C)c2nnc(SCC(=O)Nc3cc(C)ccc3OC)n2C)cc1` (stereo not drawn), the inhibition was -9.49% (inactive).
Under `Cc1csc(N/N=C/c2ccccn2)n1` stands 7.11% (inactive); under `O=c1cnnc(N/N=C/c2ccccn2)[nH]1`, 20.5% (inactive).
In the case of `Cc1cccc(/C=N/Nc2nncc3ccccc23)c1`, the inhibition is 3.05% (inactive).
`C(=N\Nc1nncc2ccccc12)/c1ccccc1`: the inhibition is -20.6% (inactive).
To `O=C(N/N=C/c1ccccn1)c1ccc(N/N=C/c2ccccn2)cc1` belongs 1.09% (inactive); to `C(=N\Nc1nc2ccccc2[nH]1)/c1ccccn1`, 17.1% (inactive).

Broadly, the inhibition is the change of the read-out against control, counted positive when it falls.
